Consider eight compounds from PubChem BioAssay (Tox21).

Experiment [1] is described as follows: qHTS assay for small molecule agonists of the p53 signaling pathway (AID 651631; calls by dose curve; further: nearly all actives have a fitted effect of over 15% in size). The method, boiled down:
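Readout was fluorescence from the LiveBLAzer FRET substrate, applied for 2 h at room temperature after 16 h compound exposure at 37 °C. Cells were the p53RE-bla HCT-116 line, with beta-lactamase driven by p53 response elements.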
In general terms: In qHTS, concentration-response curves come from the screen itself.

The nature of experiment [2]: qHTS assay for small molecules that induce genotoxicity in human embryonic kidney cells expressing luciferase-tagged ATAD5 (AID 651632). Further: nearly all actives have a fitted effect of over 15% in size. The method, boiled down:
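DMSO vehicle served as the control. HEK293T reporter cells, 16 hr at 37C, then 30 min Amplite at room temperature; ATAD5 induction is measured as luciferase activity.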

A short description of experiment [3]: qHTS assay for small molecule agonists of the p53 signaling pathway - cell viability (AID 651633; calls by dose curve; further: nearly all actives have a fitted effect of over 30% in size; further: potency means the concentration at half of the fitted maximal effect). The gist of the method: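 p53RE-bla cells, seeded at 4,000 per well and rested 5 h at 37 C/5% CO2, received compounds in DMSO for 16 h at 37 C. CellTiter-Glo was then added, and luminescence was read after 30 min at room temperature to gauge cytotoxicity.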
Experiment [4] is described as follows: qHTS assay for small molecules that induce genotoxicity in human embryonic kidney cells expressing luciferase-tagged ATAD5 - cell viability (AID 651634; calls by dose curve; further: nearly all actives have a fitted effect of over 25% in size). The method, boiled down: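 Here HEK293T cells with the ATAD5 luciferase reporter are incubated with test compounds for 15.5 hr, and cytotoxicity is then gauged by measuring protease activity in live cells using fluorescence.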

Experiment [5] is described as follows: qHTS assay for small molecule disruptors of the mitochondrial membrane potential - cell viability (AID 720634; calls by dose curve; further: nearly all actives have a fitted effect of over 20% in size; further: potency means the concentration at half of the fitted maximal effect). The gist of the method: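 Viability of HepG2 cells is scored from ATP content by luminescence; cells are exposed to compound for 1 hr at 37 C and 5% CO2, then dosed with m-MPI dye before the CellTiter-Glo reagent.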
A short description of experiment [6]: qHTS assay for small molecule disruptors of the mitochondrial membrane potential (AID 720635). Further: potency means the concentration at half of the fitted maximal effect. The method, boiled down:
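HepG2 cells (2,000/well) attached overnight at 37C, then took compound for 1 hr at 37C, 5% CO2. Mito-MPS dye was added for 30 min; fluorescence was read at 490/535 nm (monomers) and 540/590 nm (aggregates).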

The nature of experiment [7]: qHTS assay to test for compound auto fluorescence at 590 nm (red) in HepG2 cells (AID 720674). The gist of the method:
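Rose Bengal sodium served as the red fluorophore standard. HepG2 monolayers (overnight attachment, MEM with 10% FBS) were exposed to test compounds for 1 hr at 37 C and read at Ex 540/Em 590 nm.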

Experiment [8] is described as follows: qHTS assay to test for compound auto fluorescence at 535 nm (green) in HepG2 cells (AID 720675).
A short description of experiment [9]: qHTS assay to test for compound auto fluorescence at 460 nm (blue) in HEK293 cells (AID 720678). The gist of the method: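 HEK293 cells (2,000/well, medium with 10% dialyzed FBS) attached 4-5 hr, then exposed to compound overnight at 37C, 5% CO2. Blue fluorescence read at 405/460 nm, with triamterene as reference fluorophore.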
Experiment [10] is described as follows: qHTS assay to test for compound auto fluorescence at 590 nm (red) in HEK293 cells (AID 720679). The gist of the method:
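HEK293 cells (2,000/well, 10% dialyzed FBS) attached 4-5 hr, then dosed with compound or DMSO and incubated overnight at 37C, 5% CO2. Red fluorescence read at 540/590 nm, Rose Bengal sodium as reference fluorophore.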

Experiment [11] can be described thus: qHTS assay to test for compound auto fluorescence at 535 nm (green) in HEK293 cells (AID 720680).
Experiment [12] in a line: qHTS assay to test for compound auto fluorescence at 535 nm (green) in HEK293 cell free culture (AID 720682). The gist of the method: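 Compounds were pin-transferred into cell-free DMEM with 10% FBS, and green fluorescence was read at excitation 485 nm and emission 535 nm. Intensities were expressed as fluorescein-equivalent values.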
The nature of experiment [13]: qHTS assay to test for compound auto fluorescence at 590 nm (red) in HEK293 cell free culture (AID 720683). The gist of the method: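 Tox21 10K library compounds were pinned into cell-free DMEM with 10% FBS and fluorescence was read at excitation 540 nm. Activity is expressed as Rose Bengal sodium equivalency.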
Experiment [14] is described as follows: qHTS assay to test for compound auto fluorescence at 460 nm (blue) in HepG2 cell free culture (AID 720685). The gist of the method: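 Cell-free plates of MEM plus 10% FBS received 23 nL compound or DMSO vehicle; blue-channel (405/460 nm) intensity scored against triamterene as reference fluorophore.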
A short description of experiment [15]: qHTS assay to test for compound auto fluorescence at 535 nm (green) in HepG2 cell free culture (AID 720686).
Experiment [16] in a line: qHTS assay to test for compound auto fluorescence at 460 nm (blue) in HepG2 cells (AID 720687). The method, boiled down: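 Cells (2,000/well in MEM with 10% FBS) attached overnight at 37 C, then were exposed to compound or DMSO for 1 hr at 37 C, 5% CO2. Fluorescence read at Ex/Em 405/460 nm, expressed as triamterene-equivalent signal.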
For experiment [17], the target named is Glucocorticoid receptor (Homo sapiens) (UniProt P04150). Kind of experiment: qHTS assay to identify small molecule antagonists of the glucocorticoid receptor (GR) signaling pathway (AID 720692; active means well fitted inhibition curve with a large enough effect in the signal ratio in the repeat runs, not every such curve was filed as active; the % refers to the signal ratio). The method, boiled down:
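In a 1536-well cell format, compounds were added 4 h after seeding GR-bla HeLa cells, together with dexamethasone at 5 nM final; reporter activity was measured by FRET-substrate fluorescence following 18 h at 37 C.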

Experiment [18] in a line: qHTS assay to test for compound auto fluorescence at 460 nm (blue) in HEK293 cell free culture (AID 720681). The method, boiled down:
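Test compounds were pinned into cell-free culture medium (DMEM with 10% FBS) and fluorescence was read directly at Ex/Em 405/460 nm. Signals were expressed as fluorescence equivalents of triamterene, with DMSO vehicle as control.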

Experiment [19] is described as follows: qHTS assay to test for compound auto fluorescence at 590 nm (red) in HepG2 cell free culture (AID 720684). The method, boiled down: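 Readout: intrinsic compound fluorescence at 590 nm emission after 540 nm excitation, scaled to Rose Bengal sodium. Matrix was cell-free MEM with 10% FBS; DMSO vehicle wells served as control.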
Experiment [20] concerns the target Glucocorticoid receptor (Homo sapiens) (UniProt P04150). The experiment can be described thus: qHTS assay to identify small molecule agonists of the glucocorticoid receptor (GR) signaling pathway (AID 720691; active means well fitted activation curve with a large enough effect in the signal ratio in the repeat runs, not every such curve was filed as active; the % refers to the signal ratio). The method, boiled down: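 Compounds in DMSO, alongside positive controls, were added to GR-bla HeLa reporter cells and incubated 18 h at 37 C; GRE-driven beta-lactamase was detected by fluorescence after 2 h with FRET substrate at room temperature.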

Each structure is given as a SMILES string. Results filed as inconclusive are left out. Some structures have more than one record in an assay (separate samples or runs), and their calls can disagree. Active and inactive are the calls of the source. Unless noted, the call rests on the fitted dose curve; in most records, active means well fitted curve in the direction sought with a large enough effect in the repeat runs; inconclusive means weak or mixed curves; inactive means no such curve, though single readings can be large; an effect the other way counts as inactive or inconclusive.

Chain of Glucocorticoid receptor (Homo sapiens) (P04150 whole entry, looked up): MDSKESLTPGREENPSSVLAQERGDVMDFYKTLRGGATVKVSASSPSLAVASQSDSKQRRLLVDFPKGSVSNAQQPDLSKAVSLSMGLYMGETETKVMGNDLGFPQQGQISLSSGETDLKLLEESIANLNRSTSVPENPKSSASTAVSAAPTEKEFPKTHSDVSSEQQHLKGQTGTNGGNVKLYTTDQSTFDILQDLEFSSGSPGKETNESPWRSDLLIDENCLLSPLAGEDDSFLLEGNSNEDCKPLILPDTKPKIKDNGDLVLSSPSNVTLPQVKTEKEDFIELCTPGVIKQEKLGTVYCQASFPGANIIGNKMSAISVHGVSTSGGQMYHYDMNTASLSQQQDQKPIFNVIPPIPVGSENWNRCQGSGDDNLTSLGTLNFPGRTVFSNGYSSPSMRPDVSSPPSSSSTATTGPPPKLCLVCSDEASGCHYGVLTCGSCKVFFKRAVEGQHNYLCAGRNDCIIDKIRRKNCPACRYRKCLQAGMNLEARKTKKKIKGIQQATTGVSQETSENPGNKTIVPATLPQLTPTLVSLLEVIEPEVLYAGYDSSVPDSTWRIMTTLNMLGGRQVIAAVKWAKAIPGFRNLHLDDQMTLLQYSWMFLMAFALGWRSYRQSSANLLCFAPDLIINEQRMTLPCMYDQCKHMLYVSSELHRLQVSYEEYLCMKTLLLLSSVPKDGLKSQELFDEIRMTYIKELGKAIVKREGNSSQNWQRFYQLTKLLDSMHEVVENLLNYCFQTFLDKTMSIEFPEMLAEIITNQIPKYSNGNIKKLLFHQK

As for `CCCCOCCOP(=O)(OCCOCCCC)OCCOCCCC`, the Potency result in experiment [1], in experiment [2], in [4] and in experiment [17] was “inactive” throughout. The Potency in experiment [3] is 54.5 µM (active) and inactive; in experiment [5], 54.5 µM (active) and inactive; in experiment [6], 27.3 µM (active) and inactive. Also, the compound was called inactive in experiment [7], in experiment [8], in experiment [9], in experiment [10], in experiment [11] and in experiment [12]. For the same compound, the result in experiment [13], in [14], in experiment [15] and in [16] was inactive.
For `c1ccc(P(c2ccccc2)c2ccccc2)cc1`, the Potency result in experiment [1], in [2], in experiment [3], in [4], in [5] and in experiment [17] was “inactive” in each case. Besides, the compound was called inactive in [9], in experiment [10], in experiment [11], in experiment [18], in experiment [12] and in experiment [13]. The result in [14], in experiment [15] and in experiment [16] was inactive.
Turning to `CCOc1cc(C=O)ccc1O`, the Potency entry in experiment [1], in experiment [2], in [3], in experiment [4], in [5] and in [6] was “inactive” each time. Further, the Potency result in experiment [17] was “inactive”. The result in experiment [7], in [8], in experiment [9], in [10], in experiment [11] and in experiment [12] was inactive. Moreover, the outcome in experiment [13], in experiment [19], in [14], in experiment [15] and in [16] was inactive.
`CCCCCCOC(=O)c1ccccc1C(=O)OCCCCCC`: the Potency entry in experiment [1], in experiment [2], in [3], in [4], in experiment [5] and in experiment [20] was “inactive” in each case. Besides, the Potency result in experiment [17] is “inactive”. Moreover, the Potency in experiment [6] was 27.9 µM (active). In addition, the compound was called inactive in [7], in experiment [8], in experiment [9], in experiment [10], in experiment [11] and in experiment [12]. The call in experiment [13], in experiment [14], in [15] and in experiment [16] was inactive.
With `COc1ccc(C(CN(C)C)C2(O)CCCCC2)cc1` (stereo not given), the Potency entry in [1], in experiment [2], in experiment [3], in experiment [4], in experiment [5] and in experiment [6] was “inactive” in each case. For the same compound, the compound was called inactive in experiment [7], in experiment [8], in experiment [9], in experiment [10], in [11] and in experiment [18]. In addition, the result in experiment [12], in experiment [13], in [14], in [15] and in experiment [16] was inactive.
Turning to `COc1ccc(C=O)cc1`, the Potency entry in [1], in experiment [2], in [3], in experiment [4], in [5] and in [20] was “inactive” in each case. Further, the Potency entry in [17] is “inactive”. In addition, the call in experiment [7], in experiment [9], in experiment [10], in experiment [11], in experiment [12] and in experiment [13] was inactive. Further, the compound was classed as inactive in [19], in [14], in experiment [15] and in [16].
Turning to `COC(=O)c1sccc1S(=O)(=O)NC(=O)Nc1nc(C)nc(OC)n1`, the Potency result in [1], in [2], in experiment [3], in [4], in [5] and in experiment [6] was “inactive” throughout. Further, the Potency result in experiment [17] is “inactive”. The result in experiment [7], in experiment [8], in [9], in experiment [10], in experiment [11] and in experiment [18] was inactive. Also, the call in experiment [12], in [13], in experiment [19], in experiment [14], in experiment [15] and in experiment [16] was inactive.
With `NNC(N)=S`, the Potency result in experiment [1], in [2], in experiment [3], in experiment [4], in [5] and in experiment [20] was “inactive” throughout. Besides, the Potency entry in experiment [17] is “inactive”. The Potency in [6] was 63.5 µM (active) and inactive. Besides, the call in experiment [8], in [9], in [10], in [11], in experiment [18] and in experiment [12] was inactive. Also, the compound was called inactive in [13], in [19], in [14], in experiment [15] and in experiment [16].
